Data published in PubChem BioAssay (Tox21).
Results filed as inconclusive are left out. Where a call stands in place of a potency, no number is given. Active and inactive are the calls of the source. Unless noted, calls come from the whole dose curve; as a rule, active = well fitted curve in the direction sought with a large enough effect in the repeat runs; inconclusive = weak or mixed curves; inactive = no such curve, though single readings can be large; an effect the other way counts as inactive or inconclusive.

How the values were obtained:
[1] = qHTS assay to identify small molecule antagonists of the peroxisome proliferator-activated receptor gamma (PPARg) signaling pathway - cell viability counter screen (AID 743194); note: nearly all actives have a fitted effect of over 55% in size
How it was run: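 Cytotoxicity counter screen in PPARg-bla HEK293H cells, same wells as reporter assay. Compounds plus 50 nM rosiglitazone (final) for 17 h at 37 C, then viability read by CellTiter-Glo luminescence.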

[2] = qHTS assay for small molecule agonists of the antioxidant response element (ARE) signaling pathway (AID 743202; active = well fitted activation curve with a large enough effect in the signal ratio in the repeat runs, not every such curve was filed as active; the % refers to the signal ratio; note: potency is the fitted concentration of half-maximal effect)
How it was run: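 HepG2 ARE-bla cells; 16 h treatment at 37 C; FRET-based beta-lactamase fluorescence read after 2 h substrate incubation at room temperature.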

[3] = qHTS assay for small molecule agonists of the antioxidant response element (ARE) signaling pathway - cell viability counter screen (AID 743203; calls by dose curve; note: nearly all actives have a fitted effect of over 55% in size; note: potency is the fitted concentration of half-maximal effect)
How it was run: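 Measured in the same wells as the beta-lactamase ARE reporter, this read-out is CellTiter-Glo luminescence from HepG2 ARE-bla cells given compounds for 16 hrs.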

[4] = qHTS assay for small molecule activators of the heat shock response signaling pathway - cell viability counter screen (AID 743209); note: nearly all actives have a fitted effect of over 50% in size
How it was run: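 Same-well multiplex: after 2.5 h room-temperature incubation with LiveBLAzer B/G substrate and fluorescence reading, CellTiter-Glo reagent was added to HSE-bla HeLa cells that had received compound for 5 h at 37 C; luminescence read after 30 min.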

[5] = qHTS assay for small molecule activators of the heat shock response signaling pathway (AID 743210; active = well fitted activation curve with a large enough effect in the signal ratio in the repeat runs, with a control signal flat, not every such curve was filed as active; the % refers to the signal ratio;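 note: HeLa cells with beta-lactamase reporter driven by heat shock elements; series mostly up to about 63 µM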)
How it was run: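 Following overnight attachment, HSE-bla HeLa cells received test compounds for 5 h at 37 C; beta-lactamase activity was then detected via FRET substrate fluorescence.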

[6] = qHTS assay to identify small molecule agonists of the peroxisome proliferator-activated receptor delta (PPARd) signaling pathway - cell viability counter screen (AID 743211); note: nearly all actives have a fitted effect of over 55% in size
How it was run: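 Tox21 library compounds, delivered in DMSO, were incubated 17 h with PPARd-bla HEK293H cells; cytotoxicity was taken from CellTiter-Glo luminescence read 30 min after reagent addition.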

[7] = qHTS assay to identify small molecule antagonists of the peroxisome proliferator-activated receptor delta (PPARd) signaling pathway - cell viability counter screen (AID 743213); note: nearly all actives have a fitted effect of over 50% in size
How it was run: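 Same-well viability: cells pre-incubated 5 h, dosed with compound plus 300 nM L165041, kept 17 h at 37 C, FRET substrate 2 h RT, then CellTiter-Glo 30 min RT and luminescence.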

[8] = biological target: Peroxisome proliferator-activated receptor delta (Homo sapiens) (UniProt Q03181); assay: qHTS assay to identify small molecule antagonists of the peroxisome proliferator-activated receptor delta (PPARd) signaling pathway (AID 743215; active = well fitted inhibition curve with a large enough effect in the signal ratio in the repeat runs, not every such curve was filed as active; the % refers to the signal ratio;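 note: cells stimulated with agonist L165041 at 300 nM final during compound exposure; series mostly up to about 62 µM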)
How it was run: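 Fluorescence from cleaved LiveBLAzer B/G FRET substrate (2 h, room temperature) reports PPARd-driven beta-lactamase in HEK293H UAS-bla cells. Cells had been treated 17 h at 37 C with compound plus 300 nM final L165041.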

[9] = qHTS assay to identify small molecule agonists of the farnesoid-X-receptor (FXR) signaling pathway - cell viability counter screen (AID 743218); note: nearly all actives have a fitted effect of over 45% in size
How it was run: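 Readout: CellTiter-Glo luminescence, 30 min RT, multiplexed after the FXR-bla FRET reading. HEK 293T FXR-UAS-bla cells received compound 5 h post-plating and were incubated 16 h at 37 C.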

[10] = qHTS assay to identify small molecule antagonists of the farnesoid-X-receptor (FXR) signaling pathway - cell viability counter screen (AID 743221; active = well fitted cell-killing curve with a large enough effect in the repeat runs, not every such curve was filed as active; note: nearly all actives have a fitted effect of over 50% in size)
How it was run: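 Cytotoxicity is taken from ATP luminescence (CellTiter-Glo, 30 min, room temperature) in FXR-bla HEK 293T cells previously incubated 16 h at 37 C with compound and chenodeoxycholic acid at 50 uM final.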

[11] = biological target: Vitamin D3 receptor (Homo sapiens) (UniProt P11473); assay: qHTS assay to identify small molecule agonists of the vitamin D receptor (VDR) signaling pathway (AID 743222; calls by dose curve)
How it was run: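 Following 4 h attachment at 37C, VDR-bla cells (2,000 per well) received DMSO-dissolved compounds or controls. After 16 h incubation, LiveBLAzer B/G FRET substrate was added and fluorescence read 2 h later at room temperature.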

[12] = biological target: Vitamin D3 receptor (Homo sapiens) (UniProt P11473); assay: qHTS assay to identify small molecule antagonists of the vitamin D receptor (VDR) signaling pathway (AID 743223; active = well fitted inhibition curve with a large enough effect in the signal ratio in the repeat runs, not every such curve was filed as active; the % refers to the signal ratio)
How it was run: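 Quantitative HTS in VDR-bla reporter cells stimulated with 1alpha,25-dihydroxyvitamin D3, 3 nM final. Compound exposure 16 h, 37C, 5% CO2. Read-out: beta-lactamase FRET substrate fluorescence, 2 h RT.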

[13] = qHTS assay to identify small molecule agonists of the vitamin D receptor (VDR) signaling pathway - cell viability counter screen (AID 743224); note: series mostly up to about 63 µM; nearly all actives have a fitted effect of over 50% in size
How it was run: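 In parallel with the bla FRET readout, cytotoxicity toward VDR-bla cells after 16 h compound exposure was assessed by CellTiter-Glo, with luminescence recorded after a 30 min room-temperature incubation.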

[14] = qHTS assay to identify small molecule antagonists of the vitamin D receptor (VDR) signaling pathway - cell viability counter screen (AID 743225); note: nearly all actives have a fitted effect of over 50% in size
How it was run: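 Same-well multiplex: following 16 h treatment of HEK 293T cells carrying a UAS-driven beta-lactamase reporter with compound and agonist (3 nM final), and a 2 h FRET substrate step, CellTiter-Glo was added and luminescence read after 30 min.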

[15] = biological target: Peroxisome proliferator-activated receptor gamma (Homo sapiens) (UniProt P37231); assay: qHTS assay to identify small molecule agonists of the peroxisome proliferator-activated receptor gamma (PPARg) signaling pathway (AID 743094; active = well fitted activation curve with a large enough effect in the signal ratio in the repeat runs, not every such curve was filed as active; the % refers to the signal ratio; note: potency is the fitted concentration of half-maximal effect)
How it was run: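 Cell-based bla reporter, HEK293H background, PPARg-driven UAS. Pre-incubation 5 h, 37C, 5% CO2. Compound 17 h, 37C. Substrate 1 h RT; fluorescence.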

[16] = biological target: Peroxisome proliferator-activated receptor delta (Homo sapiens) (UniProt Q03181); assay: qHTS assay to identify small molecule agonists of the peroxisome proliferator-activated receptor delta (PPARd) signaling pathway (AID 743212; calls by dose curve)
How it was run: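 Tox21 library screened in GeneBLAzer PPARd UAS-bla HEK293H cells. After compound treatment at 37 C, a FRET-based beta-lactamase substrate was applied for 2 h and fluorescence recorded.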

[17] = biological target: Bile acid receptor (Homo sapiens) (UniProt Q96RI1); assay: qHTS assay to identify small molecule antagonists of the farnesoid-X-receptor (FXR) signaling pathway (AID 743217; active = well fitted inhibition curve with a large enough effect in the signal ratio in the repeat runs, not every such curve was filed as active; the % refers to the signal ratio)
How it was run: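 FRET fluorescence after 2 h room-temperature LiveBLAzer loading gives the readout. Prior step: FXR-bla HEK 293T cells, seeded and incubated 5 h, received test compounds plus 50 uM final CDCA for 16 h at 37 °C.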

[18] = biological target: Bile acid receptor (Homo sapiens) (UniProt Q96RI1); assay: qHTS assay to identify small molecule agonists of the farnesoid-X-receptor (FXR) signaling pathway (AID 743220; active = well fitted activation curve with a large enough effect in the signal ratio in the repeat runs, not every such curve was filed as active; the % refers to the signal ratio)
How it was run: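 FXR-UAS-bla HEK 293T cells carrying a UAS-driven beta-lactamase reporter were plated for 5 h at 37C/5% CO2, then exposed to DMSO-dissolved Tox21 10K compounds for 16 h at 37C. A LiveBLAzer B/G FRET substrate was loaded for 2 h at room temperature before fluorescence reading.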

[19] = biological target: Peroxisome proliferator-activated receptor gamma (Homo sapiens) (UniProt P37231); assay: qHTS assay to identify small molecule antagonists of the peroxisome proliferator-activated receptor gamma (PPARg) signaling pathway (AID 743191; calls by dose curve; note: series mostly up to about 63 µM; nearly all actives have a fitted effect of over 30% in size)
How it was run: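 GeneBLAzer PPARg UAS-bla HEK293H cells, 5 h post-plating, exposed to compounds 17 h at 37C. LiveBLAzer B/G FRET substrate added for 1 h at room temperature; beta-lactamase reporter read by fluorescence intensity.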

Chain of Bile acid receptor (Homo sapiens) (Q96RI1 whole entry, looked up): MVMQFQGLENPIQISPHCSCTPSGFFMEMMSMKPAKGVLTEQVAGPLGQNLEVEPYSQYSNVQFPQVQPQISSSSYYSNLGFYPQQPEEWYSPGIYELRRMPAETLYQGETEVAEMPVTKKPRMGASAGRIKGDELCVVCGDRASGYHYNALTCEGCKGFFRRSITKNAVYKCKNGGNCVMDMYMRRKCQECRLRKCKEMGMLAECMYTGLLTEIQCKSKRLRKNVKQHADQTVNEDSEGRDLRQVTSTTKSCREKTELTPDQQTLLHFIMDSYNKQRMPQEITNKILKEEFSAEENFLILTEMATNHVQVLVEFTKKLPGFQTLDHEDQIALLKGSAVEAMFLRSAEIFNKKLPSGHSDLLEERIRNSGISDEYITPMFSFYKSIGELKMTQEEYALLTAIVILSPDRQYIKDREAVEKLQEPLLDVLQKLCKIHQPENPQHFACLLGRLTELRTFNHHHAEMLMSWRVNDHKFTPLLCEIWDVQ
Chain of Peroxisome proliferator-activated receptor gamma (Homo sapiens) (P37231 whole entry, looked up): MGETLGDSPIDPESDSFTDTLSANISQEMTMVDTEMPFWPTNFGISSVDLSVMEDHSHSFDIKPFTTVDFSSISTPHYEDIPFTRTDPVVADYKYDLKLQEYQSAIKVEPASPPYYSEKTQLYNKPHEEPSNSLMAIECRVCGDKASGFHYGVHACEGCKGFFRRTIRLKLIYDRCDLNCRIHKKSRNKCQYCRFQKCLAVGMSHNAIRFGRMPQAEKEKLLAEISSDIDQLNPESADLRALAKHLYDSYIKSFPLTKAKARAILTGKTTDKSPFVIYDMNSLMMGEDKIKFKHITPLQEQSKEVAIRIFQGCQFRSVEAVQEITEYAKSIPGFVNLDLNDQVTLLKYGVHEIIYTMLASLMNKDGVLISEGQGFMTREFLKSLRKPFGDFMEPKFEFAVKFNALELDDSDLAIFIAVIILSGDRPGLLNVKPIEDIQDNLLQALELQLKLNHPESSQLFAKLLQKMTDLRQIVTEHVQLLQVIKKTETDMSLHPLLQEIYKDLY
Chain of Vitamin D3 receptor (Homo sapiens) (P11473 whole entry, looked up): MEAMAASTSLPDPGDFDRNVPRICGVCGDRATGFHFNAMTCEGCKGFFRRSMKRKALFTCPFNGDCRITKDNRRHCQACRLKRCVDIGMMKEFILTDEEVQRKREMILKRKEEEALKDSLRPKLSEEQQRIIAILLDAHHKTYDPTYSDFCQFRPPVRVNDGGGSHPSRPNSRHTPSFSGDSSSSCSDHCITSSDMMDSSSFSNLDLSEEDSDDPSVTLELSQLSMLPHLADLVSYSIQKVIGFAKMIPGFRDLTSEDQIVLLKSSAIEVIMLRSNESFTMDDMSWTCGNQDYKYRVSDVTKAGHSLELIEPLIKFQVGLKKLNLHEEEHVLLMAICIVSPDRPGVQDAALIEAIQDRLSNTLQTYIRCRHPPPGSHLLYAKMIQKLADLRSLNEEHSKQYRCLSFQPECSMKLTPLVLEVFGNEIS
Chain of Peroxisome proliferator-activated receptor delta (Homo sapiens) (Q03181 whole entry, looked up): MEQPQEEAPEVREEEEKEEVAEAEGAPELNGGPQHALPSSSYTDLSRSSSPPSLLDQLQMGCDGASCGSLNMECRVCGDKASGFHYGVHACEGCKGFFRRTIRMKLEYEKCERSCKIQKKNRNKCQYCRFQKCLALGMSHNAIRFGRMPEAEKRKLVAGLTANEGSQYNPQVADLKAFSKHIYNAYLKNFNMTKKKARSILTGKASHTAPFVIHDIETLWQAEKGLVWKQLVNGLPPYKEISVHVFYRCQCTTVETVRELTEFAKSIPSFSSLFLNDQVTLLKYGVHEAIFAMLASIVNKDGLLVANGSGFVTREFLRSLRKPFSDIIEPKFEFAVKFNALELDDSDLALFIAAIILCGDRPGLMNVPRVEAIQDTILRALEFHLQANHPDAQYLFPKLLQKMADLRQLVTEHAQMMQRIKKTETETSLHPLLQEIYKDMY

SMILES	Potency [1]	Potency [2]	Potency [3]	Potency [4]	outcome [5]	Potency [6]	Potency [7]	outcome [8]	Potency [9]	Potency [10]	outcome [11]	Potency [12]	Potency [13]	Potency [14]	Potency [15]	outcome [16]	outcome [17]	outcome [18]	Potency [19]
CC(C)(Oc1ccc(Cl)cc1)C(=O)OCCCOC(=O)C(C)(C)Oc1ccc(Cl)cc1	inactive	inactive	inactive	inactive	inactive	inactive	inactive	inactive	inactive	inactive	inactive	inactive	inactive	inactive					
OCCC1CCCCN1 (stereo not given)	inactive		inactive	inactive	inactive	inactive	inactive	inactive	inactive			inactive	inactive	inactive	inactive	inactive	inactive	inactive	
CCCCCc1ccc(N)cc1	inactive			inactive	inactive	inactive			inactive	inactive	inactive	inactive	inactive	inactive		inactive			inactive
CCCc1ccccc1	inactive		inactive	inactive		inactive	inactive	inactive	inactive	inactive	inactive	inactive	inactive	inactive		inactive			inactive
CC(C)c1cccc(C(C)C)c1NC(=O)NS(=O)(=O)c1cc(C(C)(C)O)co1	inactive		inactive	inactive		inactive	inactive	inactive	inactive	inactive	inactive		inactive	inactive		inactive	inactive	inactive	
CC(=O)SCc1ccco1	inactive		inactive	inactive			inactive	inactive	inactive	inactive	inactive	inactive	inactive	inactive	inactive			inactive	inactive
Cc1cc(CC(=O)O)c(C)n1-c1ccc(Cl)cc1	inactive		inactive	inactive	inactive	inactive			inactive	inactive	inactive	inactive	inactive	inactive			inactive	inactive	
COc1ccc(OC)c(OC)c1	inactive		inactive				inactive		inactive	inactive	inactive	inactive	inactive	inactive	inactive		inactive	inactive	inactive
Cc1cc(O)ccc1N	inactive	21.8 µM (active)	inactive	inactive		inactive		inactive	inactive						inactive	inactive	inactive		
Nc1ccc(C(=O)N2CC3CC(CN(Cc4ccccc4)C3)C2)cc1	inactive	inactive	inactive	inactive		inactive	inactive	inactive	inactive	inactive	inactive		inactive	inactive		inactive	inactive	inactive	
O=C1Nc2cc(Cl)ccc2Oc2ccccc21	inactive		inactive	inactive	inactive	inactive	inactive	inactive	inactive	inactive	inactive	inactive	inactive	inactive		inactive	inactive	inactive	inactive
Oc1ccc(Cc2ccccc2)cc1	inactive		inactive	inactive			inactive	inactive	inactive	inactive	inactive		inactive						
CCOC(=O)CC(C)C		inactive	inactive		inactive	inactive	inactive		inactive		inactive		inactive	inactive	inactive	inactive			inactive
Cc1nc2ccccc2n1Cc1ccc(Cl)cc1	inactive			inactive		inactive									inactive				
CCCCCCCC/C=C\CCCCCCCC(N)=O	inactive	inactive	inactive		inactive	inactive	inactive	inactive		inactive	inactive	inactive	inactive	inactive	inactive	inactive		inactive	
O=[N+]([O-])c1cc[n+]([O-])cc1			30.6 µM (active)			inactive	inactive		inactive		inactive			inactive	inactive		inactive	inactive	
O=c1c2ccccc2nnn1CCl			inactive	inactive		inactive		inactive	inactive	inactive	inactive	inactive	inactive		inactive	inactive			inactive
Nc1ccc(C(=O)Nc2ccccc2N)cc1	inactive			inactive		inactive				inactive		inactive	inactive	inactive	9.52 µM (active)				
